Active and inactive are the calls of the source. How the source made its calls: active means hit-call score of the fitted dose curve at least 0.9, where 1 is the maximum; inactive means score below 0.9.
Key:
Conditions in all cases: mRNA level, 48 h; actives raise or lower the signal
[1] = read-out: DNA damage-inducible transcript 3 (DDIT3), DDIT3 (gene 1649); assay: LTEA_HepaRG_DDIT3: Life Technologies and Expression Analysis (LTEA) Assay for DNA damage-inducible transcript 3 (DDIT3) using HepaRG (AID 2283488)
Method in brief: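 DDIT3 transcript was quantified by qRT-PCR with ACTB/GAPDH/POLR2A normalization after 48 h chemical treatment of differentiated HepaRG cells in 0.5% DMSO. Dosing was eight-point, half-log, top 100 uM, duplicate wells. Curves fitted bidirectionally versus DMSO.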

[2] = read-out: Pro-epidermal growth factor (Homo sapiens) (UniProt P01133); assay: LTEA_HepaRG_EGF: Life Technologies and Expression Analysis (LTEA) Assay for Epidermal growth factor (EGF) using HepaRG (AID 2283489)
Method in brief: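 HepaRG cells (~100,000/well, 48 h pre-culture) exposed in duplicate for 48 h in serum-free induction medium to 8 half-log concentrations up to 100 uM in 0.5% DMSO. EGF mRNA by qRT-PCR, normalized to ACTB/GAPDH/POLR2A; bidirectional fit versus DMSO.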

[3] = read-out: Early growth response protein 1 (EGR1) transcription factor, EGR1 (gene 1958); assay: LTEA_HepaRG_EGR1: Life Technologies and Expression Analysis (LTEA) Assay for Early growth response protein 1 (EGR1) transcription factor using HepaRG (AID 2283490)
Method in brief: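 HepaRG, 48 h exposure, 8-pt half-log series from 100 uM, 0.5% DMSO vehicle; EGR1 transcript by TaqMan qRT-PCR (Fluidigm array), housekeeping-normalized; bidirectional fit relative to DMSO baseline.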

[4] = read-out: Ezrin (EZR), EZR (gene 7430); assay: LTEA_HepaRG_EZR: Life Technologies and Expression Analysis (LTEA) Assay for Ezrin (EZR) using HepaRG (AID 2283491)
Method in brief: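 Differentiated human HepaRG cells, 48 h after plating, were exposed in serum-free induction medium for 48 hours to eight half-log concentrations up to 100 uM in 0.5% DMSO. EZR mRNA was measured by TaqMan qRT-PCR, normalized to ACTB, GAPDH and POLR2A, and fitted bidirectionally against DMSO.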

[5] = read-out: Cytochrome P450 3A7 (Homo sapiens) (UniProt P24462); assay: LTEA_HepaRG_CYP3A7: Life Technologies and Expression Analysis (LTEA) Assay for CYP3A7 using HepaRG (AID 2283492)
Method in brief: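 Differentiated HepaRG cells in serum-free induction medium exposed 48 h in duplicate to 8-point half-log series from 100 uM top in 0.5% DMSO. CYP3A7 mRNA by qRT-PCR, normalized to ACTB/GAPDH/POLR2A, bidirectional fit versus DMSO.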

[6] = read-out: Fatty Acid-Binding Protein 1 (FABP1), FABP1 (gene 2168); assay: LTEA_HepaRG_FABP1: Life Technologies and Expression Analysis (LTEA) Assay for Fatty Acid-Binding Protein 1 (FABP1) using HepaRG (AID 2283494)
Method in brief: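 qRT-PCR readout of FABP1 transcript (normalized to three housekeeping genes) after 48 h chemical exposure of HepaRG cells; eight concentrations, half-log steps, max 100 uM, 0.5% DMSO vehicle; gain or loss fitted relative to DMSO baseline.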

[7] = read-out: Cytochrome P450 4A22 (Homo sapiens) (UniProt Q5TCH4); assay: LTEA_HepaRG_CYP4A22: Life Technologies and Expression Analysis (LTEA) Assay for Cytochrome P450 4A22 (CYP4A22) using HepaRG (AID 2283495)
Method in brief: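 Differentiated HepaRG cells in serum-free induction medium exposed 48 h in duplicate to eight half-log concentrations up to 100 uM in 0.5% DMSO. CYP4A22 mRNA quantified by TaqMan qRT-PCR, normalized to ACTB, GAPDH and POLR2A; bidirectional fit versus DMSO.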

[8] = read-out: Glutathione S-Transferase (GSTA2), GSTA2 (gene 2939); assay: LTEA_HepaRG_GSTA2: Life Technologies and Expression Analysis (LTEA) Assay for Glutathione S-Transferase (GSTA2) using HepaRG (AID 2283497)
Method in brief: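 qRT-PCR readout of GSTA2 transcript, normalized to three housekeeping genes, fitted bidirectionally against 0.5% DMSO baseline. Differentiated HepaRG cells received compound for 48 h at 8 concentrations (top 100 uM, half-log steps).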

[9] = read-out: Glutamate-cysteine ligase catalytic (GCLC), GCLC (gene 2729); assay: LTEA_HepaRG_GCLC: Life Technologies and Expression Analysis (LTEA) Assay for Glutamate-cysteine ligase catalytic (GCLC) using HepaRG (AID 2283498)
Method in brief: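 HepaRG, 48 h exposure, 8-pt half-log series from 100 uM, 0.5% DMSO vehicle; TaqMan qRT-PCR for GCLC mRNA, housekeeping-normalized; bidirectional curve fit vs DMSO baseline.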

[10] = read-out: growth arrest and DNA damage 45 (GADD45G), GADD45G (gene 10912); assay: LTEA_HepaRG_GADD45G: Life Technologies and Expression Analysis (LTEA) Assay for growth arrest and DNA damage 45 (GADD45G) using HepaRG (AID 2283499)
Method in brief: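 Differentiated human HepaRG cells, 48 h post-plating, exposed 48 h in serum-free induction medium to 8 half-log concentrations (top 100 uM, 0.5% DMSO) in duplicate. GADD45G mRNA measured by Fluidigm TaqMan qRT-PCR, normalized to ACTB, GAPDH, POLR2A; bidirectional fit versus DMSO.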

[11] = read-out: Glutamate-cysteine ligase regulatory (GCLM), GCLM (gene 2730); assay: LTEA_HepaRG_GCLM: Life Technologies and Expression Analysis (LTEA) Assay for Glutamate-cysteine ligase regulatory (GCLM) using HepaRG (AID 2283500)
Method in brief: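 GCLM expression quantified by qRT-PCR, normalized to three housekeeping genes, after 48 h chemical treatment of HepaRG cells in duplicate at 8 concentrations (top 100 uM, half-log steps, 0.5% DMSO). Changes fitted both directions against vehicle.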

[12] = read-out: Glutathione S-transferase M3 (GSTM3), GSTM3 (gene 2947); assay: LTEA_HepaRG_GSTM3: Life Technologies and Expression Analysis (LTEA) Assay for Glutathione S-transferase M3 (GSTM3) using HepaRG (AID 2283501)
Method in brief: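 Differentiated human HepaRG cells were exposed in duplicate for 48 h in serum-free induction medium, 8 points from 100 uM top in half-log steps, 0.5% DMSO. GSTM3 mRNA was measured by TaqMan qRT-PCR, normalized to ACTB, GAPDH and POLR2A; bidirectional fit versus DMSO.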

[13] = read-out: Heat shock 70 kDa protein 1 (HSPA1A), gene 3303; assay: LTEA_HepaRG_HSPA1A: Life Technologies and Expression Analysis (LTEA) Assay for Heat shock 70 kDa protein 1 (HSPA1A) using HepaRG (AID 2283502)
Method in brief: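 HSPA1A expression measured by qRT-PCR with ACTB/GAPDH/POLR2A normalization; curves fitted in both directions relative to DMSO vehicle. Exposure: 48 h in HepaRG cells, duplicate 8-point half-log series from 100 uM, 0.5% DMSO, serum-free induction medium.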

[14] = read-out: Hypoxia-inducible factor 1-alpha (Homo sapiens) (UniProt Q16665); assay: LTEA_HepaRG_HIF1A: Life Technologies and Expression Analysis (LTEA) Assay for Hypoxia-inducible factor 1 (HIF1A) Trancription factor using HepaRG (AID 2283503)
Method in brief: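 HIF1A transcript level read by qRT-PCR (ACTB, GAPDH, POLR2A normalization) after 48 h chemical exposure of HepaRG cultures. Eight half-log concentrations, top 100 uM, 0.5% DMSO vehicle, duplicates; bidirectional curve fit against DMSO baseline.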

HGF (gene 3082) = assay: LTEA_HepaRG_HGF: Life Technologies and Expression Analysis (LTEA) Assay for Hepatocyte Growth Facto (HGF) using HepaRG (AID 2283505)
Method in brief: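 Differentiated HepaRG cells in serum-free induction medium exposed 48 h in duplicate, 8 half-log concentrations from 100 uM in 0.5% DMSO. HGF mRNA by qRT-PCR, normalised to ACTB, GAPDH, POLR2A; bidirectional fitting.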

[15] = read-out: Insulin Like Growth Factor 1 (IGF1), IGF1 (gene 3479); assay: LTEA_HepaRG_IGF1: Life Technologies and Expression Analysis (LTEA) Assay for Insulin Like Growth Factor 1 (IGF1) using HepaRG (AID 2283506)
Method in brief: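 Expression measured by TaqMan qRT-PCR on a Fluidigm array, with three housekeeping genes for normalisation, after 48 h treatment of HepaRG cells. Top concentration 100 uM with half-log steps, 0.5% DMSO vehicle, bidirectional fit.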

[16] = read-out: Intercellular Adhesion Molecule 1 (ICAM1), ICAM1 (gene 3383); assay: LTEA_HepaRG_ICAM1: Life Technologies and Expression Analysis (LTEA) Assay for Intercellular Adhesion Molecule 1 (ICAM1) using HepaRG (AID 2283507)
Method in brief: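 Differentiated human HepaRG cells in serum-free induction medium exposed 48 h in duplicate to 8 half-log concentrations (top 100 uM, 0.5% DMSO). ICAM1 mRNA quantified by TaqMan qRT-PCR, normalized to ACTB, GAPDH and POLR2A; bidirectional fitting versus DMSO.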

[17] = read-out: 3-Hydroxy-3-Methylglutaryl-CoA Synthase 2 (HMGCS2), HMGCS2 (gene 3158); assay: LTEA_HepaRG_HMGCS2: Life Technologies and Expression Analysis (LTEA) Assay for 3-Hydroxy-3-Methylglutaryl-CoA Synthase 2 (HMGCS2) using HepaRG (AID 2283504)
Method in brief: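 Human HepaRG cells in serum-free induction medium were exposed in duplicate for 48 h to 8-point half-log series from 100 uM top in 0.5% DMSO. HMGCS2 mRNA measured by TaqMan qRT-PCR, normalised to ACTB, GAPDH, POLR2A; bidirectional fit versus DMSO.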

Measured: AC50

Sequence of Cytochrome P450 3A7 (Homo sapiens) (P24462 whole entry, looked up): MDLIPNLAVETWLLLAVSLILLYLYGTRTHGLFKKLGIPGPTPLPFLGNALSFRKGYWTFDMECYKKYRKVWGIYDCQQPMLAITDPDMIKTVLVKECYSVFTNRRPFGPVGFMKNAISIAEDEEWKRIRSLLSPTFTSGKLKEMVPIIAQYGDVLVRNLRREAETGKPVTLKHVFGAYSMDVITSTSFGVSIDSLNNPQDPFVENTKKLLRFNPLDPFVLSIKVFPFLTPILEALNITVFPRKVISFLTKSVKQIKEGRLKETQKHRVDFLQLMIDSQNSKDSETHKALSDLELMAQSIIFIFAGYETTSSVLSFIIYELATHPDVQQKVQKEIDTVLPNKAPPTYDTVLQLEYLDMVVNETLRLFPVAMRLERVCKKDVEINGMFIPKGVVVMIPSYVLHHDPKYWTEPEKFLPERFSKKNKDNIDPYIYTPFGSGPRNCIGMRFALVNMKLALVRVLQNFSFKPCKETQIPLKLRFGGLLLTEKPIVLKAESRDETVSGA
Sequence of Hypoxia-inducible factor 1-alpha (Homo sapiens) (Q16665 whole entry, looked up): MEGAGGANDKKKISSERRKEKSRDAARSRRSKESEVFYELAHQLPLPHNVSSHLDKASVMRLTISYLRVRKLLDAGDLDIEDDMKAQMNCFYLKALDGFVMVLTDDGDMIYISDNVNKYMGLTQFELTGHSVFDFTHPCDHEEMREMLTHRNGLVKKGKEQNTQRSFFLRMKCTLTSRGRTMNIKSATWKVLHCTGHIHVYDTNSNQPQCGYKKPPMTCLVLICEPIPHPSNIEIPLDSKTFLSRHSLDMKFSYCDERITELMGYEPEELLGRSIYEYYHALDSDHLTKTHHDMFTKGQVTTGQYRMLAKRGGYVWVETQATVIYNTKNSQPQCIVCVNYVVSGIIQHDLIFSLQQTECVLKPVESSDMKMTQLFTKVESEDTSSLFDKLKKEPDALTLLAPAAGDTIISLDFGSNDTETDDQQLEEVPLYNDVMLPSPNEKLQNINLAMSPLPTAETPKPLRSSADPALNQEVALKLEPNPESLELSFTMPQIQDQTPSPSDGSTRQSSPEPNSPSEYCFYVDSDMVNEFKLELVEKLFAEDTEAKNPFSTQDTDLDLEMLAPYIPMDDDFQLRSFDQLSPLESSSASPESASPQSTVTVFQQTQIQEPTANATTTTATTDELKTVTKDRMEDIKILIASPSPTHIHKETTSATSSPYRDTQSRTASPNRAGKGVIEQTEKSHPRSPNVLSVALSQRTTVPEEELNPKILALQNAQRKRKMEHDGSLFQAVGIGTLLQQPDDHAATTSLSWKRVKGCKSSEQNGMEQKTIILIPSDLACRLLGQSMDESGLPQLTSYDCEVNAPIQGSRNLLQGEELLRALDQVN

C=CCCCCCCCCCCCC
not listed: [17]
inactive: all other assays above

CC(C)(C)c1ccccc1
not listed: [17]
inactive: all other assays above

Cc1ccc(-c2cc(C(F)(F)F)nn2-c2ccc(S(N)(=O)=O)cc2)cc1
active: [1] 68.8 µM | [6] 50 µM | [8] 82.1 µM | [9] 50 µM | [10] 67.5 µM | [15] 81.3 µM | [16] 50 µM
not listed: [5] | [17]
inactive: all other assays above

Cc1occc(=O)c1O
not listed: [14]
inactive: all other assays above

CC(=O)OC1CC(C)OC(C)O1 (stereo not given)
inactive: all assays above
